The text below walks through data of PubChem BioAssay AID1745846 (National Center for Advancing Translational Sciences (NCATS), 2022).

The whole screen tested about 1,400 compounds, of which about 30 (2%) were called active. Roughly 15% stayed inconclusive and do not appear here. This is one part of a sample in which actives are shown more often than they occur. A number with no mark means an inactive call. Calls come from the whole dose curve; as a rule, active = well fitted inhibition curve with a large enough effect; inconclusive = small, poorly fitted or top-dose-only effect; inactive = flat fitted curve, though single readings scatter.
% is set by controls: 0 for no effect and ±100 for the full control effect; potency is the fitted concentration of half-maximal effect.

The assay can be described thus: Firefly Luciferase Counterscreen for Inhibitors of ATXN expression. The settings on record: luminescence; series mostly up to 57.5 µM; activity change, negative = inhibition: at the top concentration. An excerpt:
University of Utah School of Medicine, Salt Lake City, Utah
Spinocerebellar ataxia type 2 (SCA2) is a multisystem neurodegenerative disease caused by a dominantly acting mutation leading to expansion of a polyQ domain in the ataxin-2 protein (ATXN2). SCA2 patients develop progressive ataxia and later lose function in other neuronal systems. Prominent parkinsonian signs develop in some patients. Like many neurodegenerative disorders, no symptomatic or disease-modifying treatments are known.
The primary objective of the proposed research is to identify compounds inhibiting ATXN2 expression and to test them for efficacy in SCA2 mouse models. We have developed a cell-based assay paired with an in vivo mouse model using identical luciferase expression constructs. This approach takes advantage of an ATXN2-luciferase transgene, with the luciferase gene flanked by the upstream and downstream portions of the ATXN2 gene. Here we describe a 5-7 dose quantitative high thoroughput screen (qHTS) for compounds lowering ATXN2 expression. We screened the NIH Molecular Libraries Small Molecule Repository (MLSMR) and NCGC's mechanistically annotated (MIPE) and drug repurposing (NPC) collections of compounds for lowering expression of an ATXN2-luciferase reporter in HEK-293 cells. The assay is a multiplexed cell viability assay to ensure target reduction in the absence of cytotoxicity. Secondary qHTS assays included a CMV-luciferase reporter expressed in HEK-293 cells as well as a biochemical assay using recombinant luciferase to detect inhibitors of the reporter enzyme. Compounds that inhibit ATXN2 expression but is not cytotoxic were selected for confirmatory and secondary screens.
PROTOCOL TABLE (as described by Inglese J, Shamu CE and Guy RK. 2007)
SEQUENCE No. (e.g., 1, 2, 3, etc.); […] (e.g., Cells, Incubation, Reagent, etc.); VALUE; DESCRIPTION.
2; Compounds; 23 nL; Kalypsis pintool (Wako USA) equipped with a 1536-well pin head.
3; Enzyme; 1 uL; recombinant firefly luciferase (prepared in 50 mM Tris HCl pH7.5, 10 mM MgCl2, 0.05% BSA, 0.01% Tween20) at final concentration of 10 nM. Wells containing buffer only were used as control (set as 100% inhibition when normalizing data).
4; Incubation; 10 min; room temperature.
5; Detection; Luminescence; Viewlux plate reader (PerkinElmer).
NOTES (numbers refer to Sequence numbers above)
1. Luciferase substrate is added to 1536 well, Greiner white assay plate. Evaporation was prevented by covering assay plates with metal lids containing holes to allow gas diffusion.
2. Compounds were added in a dose response manner with the final concentrations of 57, 11.4, 2.28, 0.46, 0.091, 0.018, 0.0037 uM. Vehicle-only plates, with DMSO being pin-transferred to columns 5-48, were inserted uniformly at the beginning and the end of each library to monitor and record any shifts in assay performance.
3. Recombinant firefly luciferase (10 nM final concentration) is added to the assay plate.
5. End-point luminescence is then measured on the Viewlux (PerkinElmer) imager equipped with a clear emission filter using a 2 sec exposure.
Inglese J, Shamu CE and Guy RK, Reporting data from high throughput screening of small molecule libraries, Nature Chemical Biology, 2007, 3(8): 438-441. doi.org/10.1038/nchembio0807-438.
Background: A counterscreen serves to expose hits that act by an unwanted route or on another target.
Regarding `CC(C)CC(N)c1csc(Nc2ccc(C(=O)N(C)Cc3ccccc3)cn2)n1` (stereo not given), the “activity change, negative = inhibition” value is 4.85%.

In the case of `CCC(=O)NNC(=S)NC(=O)c1ccc(C)cc1`, the “activity change, negative = inhibition” value was -8.2%.

For `COc1ccc(CNC(=O)Nc2nc(C(N)Cc3ccc(Cl)cc3)cs2)cc1` (stereo not given), the “activity change, negative = inhibition” value was -1.52%.

In the case of `Cc1nnc(SCC(N)=O)n1CC1CCCO1` (stereo not given), the “activity change, negative = inhibition” value is 0.593%.

`COc1cccc(CNc2nc(NCc3ccccc3)nc3ccsc23)c1`: the “activity change, negative = inhibition” value is -12.5%.

For the compound `CCCCOc1ccc(CSC(=N)N)cc1Cl`, the “activity change, negative = inhibition” value was -4.4%.

As for `Cc1nc2ccccc2c(=O)n1/N=C/c1cc(Br)ccc1O`, the “activity change, negative = inhibition” value was -6.67%.

On to `Cc1cc(C)nc(N/N=C2/CCCC/C2=C\c2ccccc2)n1`, for which the “activity change, negative = inhibition” value is -3.98%.

With `O=[N+]([O-])c1cc(Cl)c(O)c2ncccc12`, the “activity change, negative = inhibition” value was -17.6%.

With `C/C(=N\NC(=O)Cc1ccc(Cl)cc1)c1ccccc1O`, the “activity change, negative = inhibition” value is -5.39%.

For the compound `CCC1=C(CC2NCCc3ccccc32)CC2c3cc(OC)c(OC)cc3CCN2C1` (stereo not given), the “activity change, negative = inhibition” value is -1.08%.

For the compound `COCCCNCCCOc1ccc(Cl)cc1C(C)(C)C`, the “activity change, negative = inhibition” value was 1.71%.

For `CCOC(=O)N1CCC(c2cc(=O)n3[nH]c(C)c(-c4ccc(F)cc4)c3n2)CC1`, the “activity change, negative = inhibition” value was -8.39%.

For `O=C(CN1C(=O)c2ccccc2S1(=O)=O)c1ccc(Cl)cc1Cl`, the Potency is 0.562 µM (active).

Take `CCN1C(=O)/C(=C/c2nc3ccccc3c(=O)n2-c2ccccc2)c2ccccc21`: the “activity change, negative = inhibition” value is 0.962%.

In the case of `CCCC(=O)N1CCCC(c2cc(C(=O)Nc3ccccc3)no2)C1` (stereo not given), the Potency was 1.41 µM (active).

In the case of `COc1ccccc1NC(=O)CSc1n[nH]c(-c2ccccn2)n1`, the “activity change, negative = inhibition” value is -9.45%.

As to `OC(CNCCc1ccccc1)COc1ccc(OCC(O)CNCCc2ccccc2)cc1` (stereo not given), the “activity change, negative = inhibition” value is 3.74%.

For `Cc1cc(/C=N/n2c(COc3ccccc3)nc3ccccc3c2=O)c(O)c([N+](=O)[O-])c1`, the Potency was 15.8 µM (active).

`O=C(CSc1n[nH]c(-c2ccccn2)n1)Nc1ccccc1`: the “activity change, negative = inhibition” value is -13.1%.

Take `O=C(Nc1nc(-c2ccccc2)cs1)c1ccccc1NS(=O)(=O)c1ccc(F)cc1`: the Potency is 28.2 µM (active).

`COc1ccc(C(=O)Nn2c(SCC(=O)c3ccccc3)nc3ccccc3c2=O)cc1`: the Potency is 7.08 µM (active).

Regarding `O=C1c2cccc3cc([N+](=O)[O-])cc(c23)C(=O)N1CCN1CCCC1`, the “activity change, negative = inhibition” value is 1.39%.

For `O=C(Nc1nonc1-c1ccc(Cl)cc1)c1ccccc1`, the “activity change, negative = inhibition” value is 1.38%.

Turning to `O=C(/C=C/c1ccco1)Oc1cc(Br)cc(/C=N/NC(=O)c2ccccc2O)c1`, the Potency was 12.6 µM (active).

On to `Cn1ncc2c(N3CCN(c4ccc(Cl)c(Cl)c4)CC3)ncnc21`, for which the “activity change, negative = inhibition” value was -0.373%.

Regarding `COc1ccc(S(=O)(=O)Nc2ccc(F)cc2)cc1N(C)S(=O)(=O)c1ccc(Cl)cc1`, the “activity change, negative = inhibition” value was -4.61%.

Take `Cc1cccc(C(=O)N/N=C2\CS(=O)(=O)N(C)c3ccsc32)c1`: the “activity change, negative = inhibition” value is -9.38%.

As to `N=c1n(CCN2CCCCC2)c2ccccc2n1CC(O)c1ccc(Cl)c(Cl)c1` (stereo not given), the “activity change, negative = inhibition” value was 1.6%.

For `COc1ccc(-c2cnc3c(NC=O)cc(-c4ccccc4OC)cn23)cc1OC`, the “activity change, negative = inhibition” value was -3.03%.

With `CCn1c(C)cc(C(=O)COC(=O)c2ccccc2[N+](=O)[O-])c1C`, the Potency was 0.0178 µM (active).

With `COc1ccc(Nc2c3ccccc3nc3ccccc23)cc1`, the “activity change, negative = inhibition” value was -2.82%.

Turning to `O=C(COc1nsnc1N1CCOCC1)N/N=C/c1ccccc1O`, the “activity change, negative = inhibition” value was -13.4%.

With `CCCC[C@@H](CNC)NC[C@H](NCCCCC1CCCCC1)C(C)C`, the “activity change, negative = inhibition” value was 1.22%.

Consider `COC(=O)c1cc(NC(=O)c2cc(-c3ccc(C(F)(F)F)cc3)oc2C(F)(F)F)ccc1N1CCOCC1`, for which the “activity change, negative = inhibition” value is -5.33%.

`NC(Cc1ccc(F)cc1)c1csc(NC(=O)NC(c2ccccc2)c2ccccc2)n1` (stereo not given): the “activity change, negative = inhibition” value was 2.44%.

With `COc1ccc(-c2oc3c(OC)c(OC)c(OC)c(O)c3c(=O)c2OC)cc1OC`, the “activity change, negative = inhibition” value was -3.94%.

With `Cc1c(C(=O)N2c3ccccc3Sc3ccccc32)cccc1[N+](=O)[O-]`, the “activity change, negative = inhibition” value was -0.615%.

In the case of `Cc1cc(C(=O)CN2C(=O)c3ccccc3S2(=O)=O)c(C)n1CC1CCCO1` (stereo not given), the Potency is 6.31 µM (active).

Regarding `NC(Cc1ccccc1)c1csc(Nc2ccc(C(F)(F)F)cn2)n1` (stereo not given), the “activity change, negative = inhibition” value was 1.9%.

As to `Clc1ccc(C[n+]2cc(-c3ccccc3)n3c2CCCCC3)c(Cl)c1`, the “activity change, negative = inhibition” value was 5.15%.

As to `CCOC(=O)c1c(C)nn(-c2ccc(NC(=O)c3cccs3)cc2)c1C`, the “activity change, negative = inhibition” value was -9.56%.

Regarding `Cc1cc(C(=O)N/N=C/c2c(CO)cnc(C)c2O)c2ccccc2n1`, the “activity change, negative = inhibition” value was -2.35%.

Turning to `CC(=O)Nc1ccc(N(CC(O)Cn2c3ccccc3c3ccccc32)S(=O)(=O)c2ccc(C)cc2)cc1` (stereo not given), the “activity change, negative = inhibition” value was 1.22%.

Turning to `Cc1nc2c(OCc3cccc(Cl)c3)cccn2c1N(C)Cc1cccs1`, the “activity change, negative = inhibition” value was -9.31%.

In the case of `Cc1ccc(C(C)C)c(OCc2ccc(C(=O)N/N=C/c3ccc(O)cc3O)cc2)c1`, the “activity change, negative = inhibition” value was -15.1%.

`CN1CCC(NC(=O)c2cc(-c3cccc(Br)c3)nc3ccccc23)CC1`: the “activity change, negative = inhibition” value is -6.79%.

On to `COc1ccc(CC2C(=O)NC(C)C(=O)N(C)C3Cc4ccc(cc4)Oc4cc(ccc4O)CC(C(=O)NC(C)C(=O)NC(C)C(=O)N2C)N(C)C3=O)cc1` (stereo not given), for which the “activity change, negative = inhibition” value was -0.0052%.

On to `Cn1c(=O)c2c(nc(CN3CCN(Cc4ccccc4)CC3)n2Cc2ccc(Cl)cc2)n(C)c1=O`, for which the “activity change, negative = inhibition” value was 0.959%.

For the compound `CC(C)[C@H](NC(=O)c1ccc(C(C)(C)C)cc1)C(=O)N1CCN(Cc2ccc3c(c2)OCO3)CC1`, the “activity change, negative = inhibition” value was -0.972%.
